Tau fluor counter – counter-screen for tau fibril formation inhibitors | tau K18 P301L Alexa594 fluorescence, heparin fibrillization | Potency, µM (series often up to 57.7 µM), inactives show top-dose activity change, negative = decrease | 0.93% of 280,000 active; also: nearly all actives have a fitted effect of over 55% in size
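Human tau K18 P301L (15 uM unlabeled, 0.24 uM Alexa 594-labeled) in 100 mM sodium acetate pH 7 with 20 uM heparin, 6 hr at 37 C. ThT 30 uM added, 1 hr ambient; Alexa 594 FP and total fluorescence read at 555/632 nm.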
RORgamma inh – blocks mouse ROR gamma transcriptional activity. 5.4% of 310,000 active. AID 2551. Drosophila S2 Gal4-RORgamma UAS-luciferase reporter, 20 h. Potency, µM (top dose mostly 53.6 µM), without a hit: at the top dose activity change, negative = inhibition, usual class: inhibitors; also: nearly all actives have a fitted effect of over 60% in size
Target sequence (P51450 whole entry, looked up, the tested form may be a part): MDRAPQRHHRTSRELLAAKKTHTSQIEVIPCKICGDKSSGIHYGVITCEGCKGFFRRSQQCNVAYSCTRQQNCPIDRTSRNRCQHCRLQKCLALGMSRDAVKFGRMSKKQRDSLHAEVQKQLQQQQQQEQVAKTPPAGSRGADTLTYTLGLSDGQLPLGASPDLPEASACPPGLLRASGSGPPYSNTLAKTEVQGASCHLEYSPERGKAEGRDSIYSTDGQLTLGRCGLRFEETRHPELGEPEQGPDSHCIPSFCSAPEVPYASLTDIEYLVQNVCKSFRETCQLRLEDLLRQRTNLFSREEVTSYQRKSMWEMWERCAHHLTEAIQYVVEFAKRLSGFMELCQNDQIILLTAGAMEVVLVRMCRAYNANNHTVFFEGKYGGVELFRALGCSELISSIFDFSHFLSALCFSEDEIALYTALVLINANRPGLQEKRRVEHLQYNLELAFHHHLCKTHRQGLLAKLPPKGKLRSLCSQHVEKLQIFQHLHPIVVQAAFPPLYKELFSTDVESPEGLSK
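ROR gamma transcriptional activity was tracked as Gal4-UAS luciferase output in stably transfected Drosophila Schneider cells, with compound added 1 hr before 700 uM copper sulfate induction and a 20 hr ambient-temperature incubation.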
Tau FP inhib – inhibitors of human tau fibril formation. 0.39% of 280,000 active. P10636. K18 P301L tau heparin fibrillization, Alexa594 FP, 6 h. Potency, µM (highest dose often 57.7 µM), for inactives: at the highest dose activity, negative = inhibition, actives largely listed as inhibitors; also: nearly all actives have a fitted effect of over 55% in size
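FP of Alexa 594-tau after heparin (20 uM) induction. Substrate: human K18 P301L, 15 uM unlabeled, 0.24 uM labeled. Buffer 100 mM sodium acetate pH 7. 6 hr, 37 C.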
Gal4-VP16 FLuc – inhibits Gal4-VP16 luciferase reporter, ROR gamma counter-screen. Drosophila S2 Gal4-VP16 UAS-luciferase, luminescence, 20 h. Potency, µM (doses to about 53.6 µM), for the others: top-dose activity, negative = inhibition, most hits filed as inhibitors. 3.5% of 310,000 active. AID 2546;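 also: Gal4-VP16 expression switched on by copper sulfate through the metallothionein promoter; nearly all actives have a fitted effect of over 50% in size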
Tau ThT inhib – tau fibrillization inhibition (ThT binding). P10636. recombinant tau K18 P301L (four-repeat tau fragment), heparin-induced fibrillization, ThT fluorescence. Potency, µM (doses to about 57.4 µM), inactives show at the top dose activity, negative = inhibition, hits mostly inhibitors. 2.1% of 270,000 active. AID 1460; also: nearly all actives have a fitted effect of over 55% in size
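Heparin-induced (20 uM) aggregation of recombinant human K18 P301L tau, 15 uM unlabeled with 0.24 uM labeled, pH 7 acetate buffer, 6 hr at 37 C with compound. Fibrils quantified by 30 uM ThT fluorescence after 1 hr ambient incubation.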
* marks the source's active call; other numbers are inactive results; u = inconclusive; x = no result shown; [ ] = remark or other dose. In the library only some 7.3% were active in any assay of this set; here they are far more common. Calls follow the shape of the dose curve; as a rule, active = well fitted curve in the direction sought with a large enough effect; inconclusive = small, poorly fitted or top-dose-only effect, or another doubt; inactive = no such curve, though single readings can be large; an effect the other way counts as inactive or inconclusive. % is scaled to controls: 0 for no effect and ±100 for the full control effect; potency is read from the fitted curve at half-maximal effect.

SMILES	Tau fluor counter	RORgamma inh	Tau FP inhib	Gal4-VP16 FLuc	Tau ThT inhib
CCCCNC(=S)NNC(=O)C12CC3CC(CC(C3)C1)C2	2.9%	14.1µM*	0.2%	u	4.6%
N#Cc1c(-n2ncnc2-c2ccccc2Cl)sc2c1CCCCC2	-10.4%	x	3.4%	x	u
CCc1nnc(NC(=O)c2ccc(S(=O)(=O)N(CC)Cc3ccccc3)cc2)o1	u	0.1µM*	8.5%	0.112µM*	u
CS(=O)(=O)Nc1cccc(-c2nc(NCc3cccs3)c3ccccc3n2)c1	u	u	-17.0%	-17.6%	u
Cc1cc(SC#N)cc(C)c1NC(=O)CCl	-5.2%	3.55µM*	-2.3%	5.01µM*	-6.9%
COc1ccccc1Cn1c(CNS(=O)(=O)c2cccc([N+](=O)[O-])c2)nc2cccnc21	-2.9%	x	11.6%	x	-2.3%
Cc1cccc(C(=O)Nc2nnc(-c3ccco3)o2)c1	-1.5%	0.501µM*	-0.4%	0.631µM*	-9.2%
CCN1CCN(c2cc(C)c3cc(NC(=O)/C=C/c4cccc(Cl)c4)ccc3n2)CC1	3.55µM*[quencher]	x	3.0%	x	3.16µM*
CCSc1nnc(NC(=O)c2ccccn2)s1	-9.4%	2µM*	-3.2%	3.16µM*	-15.5%
Cc1cccc2nc(-c3cccnc3)c(Nc3ccccc3)n12	-21.5%	2.2%	-5.0%	1.2%	-11.3%
COc1ccc(OC)c2c1C(=O)c1ccccc1C2=O	-25.9%	5.9%	u	-3.6%	35.5µM*
Cc1cccc(CCNC(=O)C2CCC(CNS(=O)(=O)c3c(C)cc(C)cc3C)CC2)c1 (configuration not stated)	-0.3%	x	5.4%	x	-17.2%
CCCCC(=O)N1C/C=C\C(c2ccc(OC)cc2)N(Cc2ccc(F)cc2)C(=O)[C@H]1Cc1ccccc1 (some centres not stated)	6.0%	u	3.6%	u	-5.9%
O=C1/C(=C/c2cccc([N+](=O)[O-])c2)CSc2ccc(Cl)cc21	-19.9%	25.4%	-16.2%	5.7%	-2.8%
Cc1ccc(/C=C2\SC(=S)N(Cc3ccccc3)C2=O)o1	u	-33.1%	u	-5.0%	15.8µM*
CC(C)C(=O)NC(=O)C1CCCN1C(=O)/C=C/c1ccccc1 (configuration not stated)	1.7%[11.6 µM]	5.2%[10 µM]	2.1%[11.6 µM]	4.1%[10 µM]	0.6%[11.5 µM]
Cc1[nH]n(-c2ccccc2)c(=O)c1N=Nc1cccc(S(=O)(=O)N2CCOCC2)c1	-24.9%	7.94µM*	5.0%	u	u
CCc1ccccc1NC(=O)C1CCN(c2nn3c(=O)cc(C)nc3s2)CC1	-5.7%	x	-8.3%	x	u
Cc1cc(C(N)=O)c2ccccc2n1	-10.8%	-4.7%	-8.1%	-6.9%	-7.9%
N#C/C(=C(/O)c1ccc(Cl)cc1)c1nc2ccccc2[nH]1	x	-21.3%	x	1.0%	x
Cc1ccc(C(=O)c2cn(CC(=O)NCc3ccccc3Cl)c3nc(C)ccc3c2=O)cc1	-13.2%	x	-12.6%	x	-4.3%
C#CCOc1c(Br)cc(/C=N\NC(=O)CN2CCOCC2)cc1OCC	-15.0%	12.1%	-7.8%	35.5µM*	-12.9%
CCOc1ccc(CC(=O)Nc2cccc(-c3nc4cccnc4s3)c2C)cc1	-13.6%	x	-10.0%	x	-7.4%
O=C(/C=C/c1ccccc1)Nc1ccc(CN2CCOCC2)cc1	-2.4%	-11.4%	7.6%	3.4%	3.7%
Fc1ccc(-c2nc(-c3cccs3)c(-c3cccs3)[nH]2)cc1	u	x	11.2%	x	-7.5%
SMILES	Tau fluor counter	RORgamma inh	Tau FP inhib	Gal4-VP16 FLuc	Tau ThT inhib
c1ccc2sc(SSc3nc4ccccc4s3)nc2c1	x	12.6µM*	x	u	x
CCCc1c(C(=O)N/N=C/c2sccc2C)nnn1-c1nonc1N	x	u	x	5.62µM*	x
CCOc1ccc(NC(=S)N2CCN(C/C=C/c3ccccc3)CC2)cc1	-25.9%	14.1µM*	-1.1%	u	u
O=C(CSCSCC(=O)Nc1ccc2c(c1)OCO2)Nc1ccc2c(c1)OCO2	-14.8%	u	5.4%	1.9%	-13.2%
COc1ccc(NC(=S)NC(NC(=O)C(C)C)C(Cl)(Cl)Cl)c([N+](=O)[O-])c1 (configuration not stated)	-8.4%	17.8µM*	-7.6%	u	-7.0%
O=C(O)/C=C/c1cnn(-c2ccccc2)c1	10.0%	7.94µM*	0.6%	14.1µM*	4.4%

Bioassay records: PubChem, National Center for Advancing Translational Sciences (NCATS)
